Reference: paper PMC5540273 (PLoS ONE, 2017)

Test system: BMPR1A
Settings: concentration: 1 μM, replicates: in singlicate; n = 1
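Further: KINOMEscan kinase panel screen.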

| Compound | %Inh [%] |
| --- | --- |
| COc1cc(Nc2nccc(N3CCC(NS(=O)(=O)c4ccc(NC(C)=O)cc4)CC3)n2)cc(OC)c1OC [GSK1379825] | 29 |
| Cc1cc(-c2ccnc(Nc3cccc(C#N)c3)n2)cc(C)c1O [GSK1440913] | 0 |
| Cc1ccc(C)c(NC(=O)Nc2ccc(C)c(-c3ccc(C(=O)Nc4ccncc4)cc3)c2)c1 [GSK1398473] | 0 |
| CN(C)CCNS(=O)(=O)c1ccc(-c2ccnc3[nH]ccc23)cc1 [GSK977620] | 0 |
| O=C(Nc1n[nH]c2nc(-c3cccc(O)c3)ccc12)C1CC1 [SB-711805] | 8 |
| COc1cccc(C2=C(Nc3cccc(O)c3)C(=O)NC2=O)c1 [SB-390771] | 0 |
| CSc1ccc(NC2=C(c3ccc(Cl)cc3)C(=O)NC2=O)cc1 [SB-317658] | 6 |
| Cc1ccc(O)cc1Nc1ccnc2cc(-c3ccc(CN4CCCCC4)o3)ccc12 [GW557777] | 61 |
| Fc1cc(Cl)ccc1Nc1ccnc2cc(-c3ccc(CN4CCOCC4)o3)ccc12 [GW560109] | 18 |
| COC(=O)Nc1nc2ccc(Oc3ccc(NC(=O)Nc4cc(C(F)(F)F)ccc4F)cc3)cc2[nH]1.Cl [GW654607] | 18 |
| CN(c1ccc(NC(=O)N2CCN(CCCN3CCOCC3)CC2)cc1)c1ccnc(Nc2ccc(CS(C)(=O)=O)cc2)n1.Cl [GW830899] | 6 |
| CCn1c(-c2nonc2N)nc2c(-c3ccccc3)ncc(OCCCN)c21.O=C(O)C(F)(F)F.O=C(O)C(F)(F)F [GSK260205] | 0 |
| COc1cc(Nc2nccc(N3CCC(NC(=O)Nc4ccc5c(c4)OCO5)C3)n2)cc(OC)c1OC (stereo not shown) [GSK1379766] | 0 |
| Cc1ccc(NC(=O)c2ccnc(N3CCCCC3)c2)cc1-c1ccc(C(=O)NCC2CC2)cc1 [GW775610] | 0 |
| COC(=O)Nc1nc2ccc(Oc3ccc(CC(=O)Nc4cc(C(F)(F)F)ccc4F)cc3)cc2[nH]1 [GW680903] | 6 |
| COc1ccc(NC(=O)c2ccoc2)cc1-c1ccc(C(=O)NCC2CC2)cc1 [GW810437] | 7 |
| Cc1cccc(Nc2nc(NCCN)ncc2C(N)=O)c1 [GSK1292139] | 0 |
| Cl.N#CCc1ccc(Nc2nccc(Nc3ccc(Oc4ccccc4)cc3)n2)cc1 [GW639905] | 0 |
| Fc1cc(Cl)ccc1Nc1ccnc2cc(-c3ccc(CN4CCSCC4)o3)ccc12 [GW560106] | 14 |

| Compound | %Inh [%] |
| --- | --- |
| NCCC(NC(=O)c1cc(Br)c(-c2ccnc3[nH]ccc23)s1)c1ccccc1.O=C(O)C(F)(F)F.O=C(O)C(F)(F)F (stereo not shown) [GSK1307810] | 0 |
| O=C(O)C(F)(F)F.O=c1[nH]ccc2nc(N[C@@H]3CCNC3)nc(Nc3ccc4c(c3)S(=O)(=O)CC4)c12 [GSK2181306] | 0 |
| Cc1ccccc1CC(=O)N1CCc2cc(-c3cn(C)c4ncnc(N)c34)ccc21 [GSK2603346] | 0 |
| CCNC(=O)/C=C/c1n[nH]c2cc(Sc3ccccc3C(=O)NC)ccc12 | 12 |
| Nc1ncc(-c2ccc3nccc(-c4ccncc4)c3c2)cc1S(=O)(=O)N1CCCCC1 [GSK1693850] | 0 |
| CS(=O)(=O)c1cccc(CNc2nc(Nc3ccc4c(c3)CCC(=O)N4)ncc2C(F)(F)F)c1 | 0 |
| COc1ccc(C)c(Nc2ccnc(Nc3ccc(-c4cnc[nH]4)cc3)n2)c1.Cl [GW784041] | 70 |
| O=C(O)C(F)(F)F.O=c1[nH]ccc2nc(N[C@@H]3CCNC3)nc(Nc3cc(Cl)cc(Cl)c3)c12 [GSK2188764] | 0 |
| Cl.Cl.NC(CNC(=O)c1cc(Br)c(-c2ccnc3[nH]ccc23)s1)c1ccccc1 (stereo not shown) [GSK1322949] | 0 |
| COC(=O)Nc1nc2cc(Oc3ccc(NC(=O)Nc4cccc(SC)c4)cc3)ccc2[nH]1.Cl [GW697999] | 0 |
| CCOc1nccc(-c2c(-c3ccc(F)cc3)ncn2C2CCNCC2)n1 [SB-249175] | 100 |
| Cl.Cl.NCC(NC(=O)c1cc(-c2cccnc2)c(-c2ccnc3[nH]ccc23)s1)c1ccccc1 (stereo not shown) [GSK1323434] | 0 |
| Nc1ncnc2scc(-c3ccc(NC(=O)Cc4cc(F)ccc4F)cc3)c12.O=C(O)C(F)(F)F [SB-731254-M] | 22 |
| Cn1cc(-c2ccc3c(c2)CCN3C(=O)Cc2cc(F)cc(C(F)(F)F)c2)c2c(N)ncnc21 [GSK2635225] | 0 |
| COc1cccc2c(-c3ccncc3)c(-c3ccc(F)cc3)nn12 [GW468513] | 0 |
| COc1cccc(NC(=O)NCCNc2ccnc(Nc3ccc(F)cc3)n2)c1 [GSK1379879] | 0 |
| Cn1cc(-c2ccc3c(c2)CCN3C(=O)Cc2cc(F)cc(F)c2F)c2c(N)ncnc21 [GSK2634140] | 0 |
| CN(C)CCOc1ccc(-c2cc(-c3ccc(Cl)c(O)c3)c(-c3ccncc3)[nH]2)cc1.Cl.Cl [SB-684387] | 90.6 |
